In PubChem BioAssay AID1851 (National Center for Advancing Translational Sciences (NCATS), 2009):
Several values for one entry are separate records, joined by “and”; a condition that tells them apart may be missing. Identical values can stand only once. In all, about 16,000 compounds went through this assay and about 2,600 (16%) were called active. Inconclusive results (about 20%) are left out. Calls come from the whole dose curve; as a rule, active = well fitted curve in the direction sought with a large enough effect; inconclusive = small, poorly fitted or top-dose-only effect, or effect the other way; inactive = no such curve, though single readings can be large or run the other way. Not all results are given here. More than one record can exist for a structure, and the calls need not agree.

Molecular target: Cytochrome P450 2D6 (Homo sapiens) (UniProt P10635)
Sequence (P10635 whole entry, looked up): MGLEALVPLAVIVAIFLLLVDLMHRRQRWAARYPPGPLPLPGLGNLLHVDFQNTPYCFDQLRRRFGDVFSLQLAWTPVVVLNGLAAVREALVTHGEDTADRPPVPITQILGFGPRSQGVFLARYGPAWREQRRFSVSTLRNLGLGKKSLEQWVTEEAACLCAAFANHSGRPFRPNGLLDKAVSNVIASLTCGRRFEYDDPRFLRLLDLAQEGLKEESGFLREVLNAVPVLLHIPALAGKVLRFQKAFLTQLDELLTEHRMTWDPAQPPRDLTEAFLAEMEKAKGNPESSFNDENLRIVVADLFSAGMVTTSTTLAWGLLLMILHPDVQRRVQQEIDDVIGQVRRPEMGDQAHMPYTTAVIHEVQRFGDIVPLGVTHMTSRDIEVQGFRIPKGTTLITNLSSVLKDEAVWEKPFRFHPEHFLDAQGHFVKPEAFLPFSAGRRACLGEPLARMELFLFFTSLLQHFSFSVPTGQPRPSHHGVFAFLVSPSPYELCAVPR
Test: Cytochrome panel assay with activity outcomes
Settings: recombinant CYP, pro-luciferin dealkylation, luminescence, p450-cyp2d6; series mostly up to 57.1 µM
% is set by controls: 0 for no effect and ±100 for the full control effect.

Row | Structure (SMILES) | AC50 | activity, negative = inhibition
1 | COc1ccc2oc(-c3ccc(C)c(NC(=O)c4ccc(N5CCOCC5)c([N+](=O)[O-])c4)c3)nc2c1 | inactive | –
2 | Cc1ccc(C(=O)CN(C(=O)c2ccc(Cl)cc2)N2C(=O)c3ccccc3C2=O)cc1 | inactive | –
3 | O=C(CNc1cccc(Cl)c1)c1ccc(Cl)cc1 | 0.447 µM (active) | –
4 | CCn1c(SCC(=O)Nc2ccccc2C(=O)OC)nnc1-c1ccc(N)cc1 | inactive | –
5 | CC1(C)Cc2c(C#N)c(SCc3ccccc3)nc(N3CCOCC3)c2CO1 | inactive | –
6 | c1ccc(Cn2c(CN3CCCC3)nc3ccccc32)cc1 | 8.91 µM (active) | –
7 | COc1cc(C)nc(N2CCCC(C(=O)Nc3cc(Cl)ccc3OC)C2)n1 (stereo unspecified) | inactive | –
8 | Cc1nc2cccc([N+](=O)[O-])c2n1CCCN(C)C | – | 3.67% [at 11.4 µM] (inactive)
9 | CCSC(=N)N | inactive and 3.98 µM (active) | –
10 | CC(C)NC(=O)N1CCCC2(CCN(C(=O)c3ccco3)CC2)C1 | 2.51 µM (active) | –
11 | COCC(=O)N1CCC[C@@]2(CCN(Cc3ccccc3OC)C2)C1 | 6.31 µM (active) | –
12 | O=C(CCC(=O)OCc1ccc(C(=O)Oc2ccccc2)cc1)Nc1cccc2ccccc12 | inactive | –
13 | COC(=O)c1c(NC(=O)C(C)(C)C)sc2c1C(C(=O)OC)CC2 (stereo unspecified) | inactive | –
14 | CCC(=O)[C@@]1(C)[C@H](C)C[C@@H]2[C@@H]3CCC4=CC(=O)C=C[C@@]4(C)[C@H]3[C@H](O)C[C@]21C | inactive | –
15 | Cc1cnc(CNc2ccnc(-c3ccc(N(C)C)cc3)n2)cn1 | inactive | –
16 | Cc1cc(C(=O)CSC(=S)SC(C)(C)C)ccc1Cl | – | -0.319% [at 11.4 µM] (inactive)
17 | COc1ccc2nc(/N=C\N(C)C)sc2c1 | inactive | –
18 | CCOC(=O)CSc1n[nH]c(NC(=O)c2ccccc2)n1 | inactive | –
19 | CCC[C@H]1C[C@H](C(=O)N[C@H]([C@@H]2O[C@H](SC)[C@@H](O)[C@H](O)[C@@H]2O)[C@H](C)O)N(C)C1 | – | 2.09% [at 25.6 µM] (inactive)
20 | NS(=O)(=O)c1ccc(N=C2C(=O)Nc3ccccc32)cc1 | – | 2.35% [at 11.4 µM] (inactive)
21 | COc1ccc(N2CCN(c3nc(Nc4ccc(F)cc4)nc(OC)n3)CC2)cc1 | inactive | –
22 | COc1cc(N)c(Cl)cc1C(=O)NC1CCN(Cc2ccccc2)CC1 | 0.0126 µM (active) | –
23 | NC(=O)[C@H]1CC2(CC(c3cccc(NC(=O)c4ccccc4)c3)=NO2)CN1C(=O)[C@H]1CCC(=O)N1 (stereo partly specified) | inactive | –
24 | N[C@@H](CSCc1ccccc1)C(=O)O | – | -7.04% [at 11.4 µM] (inactive)
25 | COc1ccc(O[C@H]2C=C[C@@H](c3ccccc3)O[C@@H]2CO/N=C(\C)CCN2CCCc3nc(C)c(C)cc32)cc1 | 3.16 µM (active) | –
26 | Cc1ccc(C(C(=O)NC2CCCCC2)N2CCN(C(=O)c3ccco3)CC2)cc1 (stereo unspecified) | inactive | –

Row | Structure (SMILES) | AC50 | activity, negative = inhibition
27 | CC(C)(C)C(=O)[C@H]1[C@H](c2ccccc2)[C@@]2(N=C(c3ccccc3)OC2=O)C2c3ccccc3C=NN21 (stereo partly specified) | inactive | –
28 | O=C1c2ccccc2C(=O)N1CCCCN(C(=O)c1cccc([N+](=O)[O-])c1)c1ccc(Cl)cc1 | inactive | –
29 | Cc1ccc(S(=O)(=O)N[C@H]2COC(=O)[C@@H](C)COC(=O)[C@H](C)NC(=O)C/C=C\[C@H]2C)cc1 | – | -1.17% [at 11.4 µM] (inactive)
30 | CC(C)(C)c1ccc(O)c(CN(Cc2cc(C(C)(C)C)ccc2O)C2CCCCC2)c1 | 0.501 µM (active) | –
31 | O=C(c1cc(C(F)(F)F)cc(C(F)(F)F)c1)N1CCC[C@@]2(CCN(c3ccncc3)C2)C1 | inactive | –
32 | Cc1cc(C)cc(Oc2coc3cc(OC(=O)c4cccs4)ccc3c2=O)c1 | inactive | –
33 | O=C(NCC1CCCO1)c1ccc(CS(=O)(=O)Cc2ccc(F)cc2)o1 (stereo unspecified) | inactive | –
34 | N[C@@H](CSC(=O)c1ccccc1)C(=O)O | – | 9.96% [at 11.4 µM] (inactive)
35 | Cn1c(=O)c(-c2ccccc2)nc2cnc(Oc3ccccc3)nc21 | inactive | –
36 | COc1ccccc1CCn1c(=O)c(-c2cc(F)cc(F)c2)nc2cncnc21 | inactive | –
37 | Cc1ccc(NC(=O)c2nnn(-c3cc(C)cc(C)c3)c2N)cc1 | inactive | –
38 | CO[C@]1(NC(=O)C2SC(=C(C(N)=O)C(=O)O)S2)C(=O)N2C(C(=O)O)=C(CSc3nnnn3C)CS[C@H]21 (stereo partly specified) | inactive | –
39 | C=CCCCCCCCCC(=O)Nc1c[nH]c(=O)[nH]c1=O | inactive | –
40 | CS(=O)(=O)c1nc(-c2ccccc2)cc(-c2ccccc2)c1C#N | inactive | –
41 | N#Cc1cccc(-c2nc(NCc3ccccc3)c3ccccc3n2)c1 | 10 µM (active) | –
42 | C[C@@H]1CCC[C@H](C)N1NC(=O)c1ccc(Cl)c(S(N)(=O)=O)c1 | inactive | –
43 | O=C(c1ccco1)N1CCC2(CC1)CN(c1ccccc1)C2 | inactive | –
44 | C[C@@]12CCC(=O)C=C1CC[C@H]1[C@H]3CC[C@](O)(C(=O)CO)[C@]3(C)CC(=O)[C@@H]12 | – | -2.72% [at 25.6 µM] (inactive)
45 | COC(=O)C(Cc1c[nH]c2ccccc12)NC(=O)C(C)C (stereo unspecified) | inactive | –
46 | COc1ccc(C2C(C(=O)N3CCOCC3)c3ccccc3C(=O)N2c2ccc(OC)cc2)cc1 (stereo unspecified) | inactive | –
47 | CCOC(=O)c1sc(=N)n(-c2ccc(OC)cc2)c1C | inactive | –
48 | O=C(OC1CCN(c2ncc(C(F)(F)F)cc2Cl)CC1)c1ccccc1 | inactive | –
49 | O=C1C[C@@H](O)[C@@H](O)[C@H]2[C@@H]3C(=O)N(Cc4ccc5c(c4)OCO5)C(=O)[C@@H]3CC[C@H]12 | – | 14% [at 11.4 µM] (inactive) and -16.6% [at 11.4 µM] (inactive)
50 | Clc1ccc(/C=N/c2c(-c3ccc(Cl)cc3)nc3n2CCS3)cc1 | inactive | –
51 | COc1ccc(NC(=S)Nc2ccccc2)cc1 | – | -11.8% [at 11.4 µM] (inactive)
52 | COc1ccc(Oc2nc(C)cc(C)c2S(=O)(=O)c2ccc(C)cc2)cc1 | inactive | –

Row | Structure (SMILES) | AC50 | activity, negative = inhibition
53 | Cc1ccc(NC(=O)NNS(=O)(=O)c2ccc(Br)cc2)cc1 | inactive | –
54 | FC(F)(F)c1ccccc1-c1ccc2ncnc(NCc3cccnc3)c2c1 | 1.58 µM (active) | –
55 | O=C(Nc1nnc(-c2ccc(Cl)cc2)o1)Nc1ccccc1Cl | inactive | –
56 | Cc1nn2c(NCC(C)C)c3c(nc2c1-c1ccccc1)CCC3 | inactive | –
57 | COCCNc1nc(-c2cccc(NS(C)(=O)=O)c2)nc2ccccc12 | inactive | –
58 | O=C(Nc1ccc2c(c1)Cc1ccccc1-2)[C@@H]1[C@H](C(=O)O)[C@]2(Cl)C(Cl)=C(Cl)[C@@]1(Cl)C2(Cl)Cl | – | -10.2% [at 11.4 µM] (inactive)
59 | Cc1nnc(C)n1/N=C/c1ccc(-c2ccccc2)cc1 | inactive | –
60 | CCCCNC(=O)CSc1nc2ccccc2c(=O)n1CCNC(C)=O | inactive | –
61 | CN(C)CCCO[C@H]1[C@H]([C@H](O)CO)O[C@H]2OC(C)(C)O[C@@H]21 | inactive | –
62 | Cc1ccnc(N2C(=O)C3C4CC(C(Br)C4Br)C3C2=O)c1 (stereo unspecified) | inactive | –
63 | CCCCN(CC)Cc1ccc(CNC(=O)Nc2ccc(OC)cc2OC)o1 | 0.501 µM (active) | –
64 | Clc1ccccc1NN(Cc1ccccn1)c1ccccc1Cl | – | -11.2% [at 11.4 µM] (inactive)
65 | CCOC(=O)CCc1c(C)nc2ncnn2c1C | inactive | –
66 | Cc1nc2ccc(S(=O)(=O)NC(CC(C)C)C(=O)O)cc2s1 (stereo unspecified) | inactive | –
67 | CCN1CCN(Cc2ccc(NC(=O)Nc3cccs3)cc2)CC1 | inactive | –
68 | Cc1cccc(-n2nnc3cnn(C)c3c2=O)c1 | inactive | –
69 | Cc1ccc2c(c1)[C@@H]1CN(C)CC[C@@H]1N2S(=O)(=O)c1ccc(F)cc1 | 14.1 µM (active) | –
70 | CNC(=O)c1c(I)c(C(=O)NCC(=O)Nc2c(I)c(C(=O)O)c(I)c(C(=O)NCCO)c2I)c(I)c(N(C)C(C)=O)c1I | inactive | –
71 | N[C@H](C(=O)N[C@@H]1C(=O)N2C(C(=O)O)=C(Cl)CS[C@@H]12)c1ccccc1 | inactive | –
72 | Cc1noc(NS(=O)(=O)c2ccc(N/C=C/C(=O)c3ccc4c(c3)OCO4)cc2)c1C | inactive | –
73 | S=C(NCc1ccco1)N1CCN(C(c2ccccc2)c2ccccc2)CC1 | 7.94 µM (active) | –
74 | COc1ccc(-c2cc(C(F)(F)F)nc(N3CCCCC3)n2)cc1OC | inactive | –
75 | COc1ccccc1-c1cncnc1NCc1cccc(C)c1 | 20 µM (active) | –
76 | CCOC(=O)N/N=C/c1ccc(F)cc1 | inactive | –
77 | N#Cc1c(SCC(N)=O)nsc1SCc1ccccc1Cl | inactive | –
78 | COc1cccc(/C=N/Nc2nc(N3CCCC3)nc(N3CCCC3)n2)c1O | inactive | –

Row | Structure (SMILES) | AC50 | activity, negative = inhibition
79 | CCOc1ccc(C(=O)Nc2ccc(NC(=O)c3ccco3)c(Cl)c2)cc1Br | inactive | –
80 | O=C(CNC(=O)c1ccc([N+](=O)[O-])cc1)c1ccccc1 | inactive | –
81 | CCn1c(N2CCN(C(=O)Nc3ccc(F)cc3)CC2)nc2ccccc21 | inactive | –
82 | CC(C(=O)NCc1ccc2c(c1)OCO2)N1c2cccc3cccc(c23)S1(=O)=O (stereo unspecified) | 10 µM (active) | –
83 | CCOC(=O)C1CCCN(C(=O)C2CCN(S(=O)(=O)N3CCC4(CC3)OCCO4)CC2)C1 (stereo unspecified) | inactive | –
84 | Cn1c(=O)c(-c2cccs2)nc2cncnc21 | inactive | –
85 | CCOC(=O)CC1C(=O)NCCN1S(=O)(=O)c1ccc(Cl)c(Cl)c1 (stereo unspecified) | inactive | –
86 | COc1ccc(OC)c(NC(=O)C(CC(=O)O)NCc2ccco2)c1 (stereo unspecified) | inactive | –
87 | CN(C)C(=O)c1ccc(-c2cc(N(C)Cc3ccco3)ncn2)cc1 | inactive | –
88 | COc1cc(NC(=O)C2CCN(S(=O)(=O)c3cccc4nonc34)CC2)cc(OC)c1 | 0.562 µM (active) | –
89 | CCCc1nnc(SCC(=O)N2CCCCC2)n1CC1CCCO1 (stereo unspecified) | inactive | –
90 | Cn1cc(-c2nc3cnc(Oc4ccccc4)nc3n(C)c2=O)c2ccccc21 | inactive | –
91 | O=C(NNS(=O)(=O)c1ccc(Cl)cc1)NC1CCCCC1 | inactive | –
92 | O=C(O)[C@@H]1[C@@H]2C[C@H]([C@@H](Br)[C@H]2N2C(=O)CCC2=O)[C@@H]1C(=O)O | – | -2.86% [at 11.4 µM] (inactive)
93 | CC1Cc2ccccc2N1Cc1nc2cc(C(F)(F)F)ccc2c(=O)[nH]1 (stereo unspecified) | inactive | –
94 | Cc1ccc(C)c(NC(=O)C2CC3c4ccccc4C2c2ccccc23)c1 (stereo unspecified) | 0.2 µM (active) | –
95 | N[C@H](C(=O)O)c1cccc(O)c1 | inactive | –
96 | Cc1cc(NC(=O)NC(=O)c2ccc(F)cc2F)n[nH]1 | inactive | –
97 | Clc1ccc(-c2nnc(-c3ccco3)o2)cc1 | inactive | –
98 | CSC(=N)N | inactive and 50.1 nM (active) | –
99 | Cc1ccc(NC(=O)N/C=C/c2ccco2)cc1C | inactive | –
100 | CCOc1cc(/C=N/NC(=O)COc2cccc(C)c2)ccc1OC(=O)c1cccs1 | inactive | –
101 | FC(F)(F)c1cccc(-c2nc3nc(Cl)c(Cl)nc3[nH]2)c1 | – | -1.57% [at 11.4 µM] (inactive)
